# Results: the supplement of paper PMC8728848
# The entries come from a sample that favours the strongest signals as a whole.
# How the values were obtained:
# Assay in all cases: glycan array binding signal (z-score within array); higher = stronger binding
# Details in all cases: glycan notation: IUPAC condensed, linker removed
# [1] = molecular target: Fuc(a1-2)Gal(b1-4)GlcNAc(b1-3)Gal(b1-4)GlcNAc(b1-3)Gal(b1-4)GlcNAc
# Method in brief: (§1)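 Negative Z-scores can be read as non-binding. The Z-score is calculated within each array and then averaged across arrays of one protein sequence at different concentrations or buffers and across linkers. Arrays, 3228 in all, were curated from the Consortium for Functional Glycomics database and kept only where the protein sequence was available.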
# [2] = molecular target: Fuc(a1-3)[Gal(b1-4)]GlcNAc(b1-4)Gal(b1-4)[Fuc(a1-3)]GlcNAc(b1-4)Gal(b1-4)[Fuc(a1-3)]GlcNAc
# Method in brief: as §1
# [3] = molecular target: Gal(b1-4)GlcNAc(b1-3)[GlcNAc(b1-6)]Gal(b1-4)GlcNAc
# Method in brief: as §1
# [4] = molecular target: Gal3S(b1-3)GalNAc
# Method in brief: as §1
# [5] = molecular target: Gal3S4S(b1-4)GlcNAc
# Method in brief: as §1
# [6] = molecular target: Gal3S6S(b1-4)GlcNAc6S
# Method in brief: as §1
# [7] = molecular target: Gal6S(b1-4)Glc6S
# Method in brief: as §1
# [8] = molecular target: GalNAc(b1-3)Gal
# Method in brief: as §1
# [9] = molecular target: GlcNAc(a1-6)Gal(b1-4)GlcNAc
# Method in brief: as §1
# [10] = molecular target: GlcNAc(b1-2)Man(a1-3)[GlcNAc(b1-2)Man(a1-6)]Man(b1-4)GlcNAc(b1-4)GlcNAc
# Method in brief: as §1
# [11] = molecular target: GlcNAc(b1-3)Gal(b1-3)GalNAc
# Method in brief: as §1
# [12] = molecular target: GlcNAc(b1-4)GlcNAc(b1-4)GlcNAc(b1-4)GlcNAc(b1-4)GlcNAc
# Method in brief: as §1
# [13] = molecular target: GlcNAc(b1-4)GlcNAc(b1-4)GlcNAc(b1-4)GlcNAc(b1-4)GlcNAc(b1-4)GlcNAc
# Method in brief: as §1
# [14] = molecular target: Man(a1-2)Man(a1-3)Man
# Method in brief: as §1
# [15] = molecular target: Man(a1-3)[Man(a1-6)]Man(a1-6)[Man(a1-3)]Man(b1-4)GlcNAc(b1-4)GlcNAc
# Method in brief: as §1
# [16] = molecular target: Man(a1-6)Man
# Method in brief: as §1
# [17] = molecular target: Neu5Ac(a2-3)Gal(b1-4)Glc
# Method in brief: as §1
# [18] = molecular target: Neu5Ac(a2-3)Gal(b1-4)[Fuc(a1-3)]GlcNAc(b1-3)Gal
# Method in brief: as §1
# [19] = molecular target: Neu5Ac(a2-6)Gal(b1-4)GlcNAc(b1-2)Man(a1-3)[GlcNAc(b1-2)Man(b1-4)GlcNAc(b1-2)Man(a1-6)]Man(b1-4)GlcNAc(b1-4)GlcNAc
# Method in brief: as §1
# [20] = molecular target: Neu5Ac(a2-6)Gal(b1-4)GlcNAc(b1-2)Man(a1-3)[Neu5Ac(a2-6)Gal(b1-4)GlcNAc(b1-2)Man(a1-6)]Man(b1-4)GlcNAc(b1-4)GlcNAc
# Method in brief: as §1
# [21] = molecular target: Neu5Gc(a2-3)Gal(b1-4)GlcNAc
# Method in brief: as §1
# [22] = molecular target: Fuc(a1-2)[GalNAc(a1-4)]Gal(b1-4)GlcNAc
# Method in brief: as §1
# [23] = molecular target: Fuc(a1-3)[Gal(b1-4)]GlcNAc(b1-4)Gal(b1-4)[Fuc(a1-3)]GlcNAc
# Method in brief: as §1
# [24] = molecular target: Fuc(a1-3)[Gal3S(b1-4)]Glc6S
# Method in brief: as §1
# [25] = molecular target: Fuc(a1-3)[Gal3S(b1-4)]GlcNAc6S
# Method in brief: as §1
# [26] = molecular target: Gal(b1-4)GlcNAc(b1-3)GalNAc
# Method in brief: as §1
# [27] = molecular target: Gal3S(b1-3)[Fuc(a1-4)]GlcNAc
# Method in brief: as §1
# [28] = molecular target: GlcNAc(b1-3)[GlcNAc(b1-6)]GalNAc
# Method in brief: as §1
# [29] = molecular target: GlcNAc(b1-6)GalNAc
# Method in brief: as §1
# [30] = molecular target: Man(a1-3)[Man(a1-6)]Man(b1-4)GlcNAc(b1-4)GlcNAc
# Method in brief: as §1
# [31] = molecular target: Neu5Ac(a2-3)Gal
# Method in brief: as §1
# [32] = molecular target: Neu5Ac(a2-3)Gal(b1-3)[Fuc(a1-4)]GlcNAc
# Method in brief: as §1
# [33] = molecular target: Neu5Ac(a2-3)Gal(b1-4)GlcNAc
# Method in brief: as §1
# [34] = molecular target: Neu5Ac(a2-3)Gal(b1-4)GlcNAc(b1-3)Gal(b1-4)GlcNAc(b1-3)Gal(b1-4)GlcNAc
# Method in brief: as §1
# [35] = molecular target: Neu5Ac(a2-3)Gal(b1-4)[Fuc(a1-3)]GlcNAc(b1-3)Gal(b1-4)[Fuc(a1-3)]GlcNAc(b1-3)Gal(b1-4)[Fuc(a1-3)]GlcNAc
# Method in brief: as §1
# [36] = molecular target: Neu5Ac(a2-3)Gal(b1-4)[Fuc(a1-3)]GlcNAc6S
# Method in brief: as §1
# [37] = molecular target: Neu5Gc(a2-3)Gal(b1-3)[Fuc(a1-4)]GlcNAc
# Method in brief: as §1
Binder,glycan array binding signal (z-score) [1],glycan array binding signal (z-score) [2],glycan array binding signal (z-score) [3],glycan array binding signal (z-score) [4],glycan array binding signal (z-score) [5],glycan array binding signal (z-score) [6],glycan array binding signal (z-score) [7],glycan array binding signal (z-score) [8],glycan array binding signal (z-score) [9],glycan array binding signal (z-score) [10],glycan array binding signal (z-score) [11],glycan array binding signal (z-score) [12],glycan array binding signal (z-score) [13],glycan array binding signal (z-score) [14],glycan array binding signal (z-score) [15],glycan array binding signal (z-score) [16],glycan array binding signal (z-score) [17],glycan array binding signal (z-score) [18],glycan array binding signal (z-score) [19],glycan array binding signal (z-score) [20],glycan array binding signal (z-score) [21],glycan array binding signal (z-score) [22],glycan array binding signal (z-score) [23],glycan array binding signal (z-score) [24],glycan array binding signal (z-score) [25],glycan array binding signal (z-score) [26],glycan array binding signal (z-score) [27],glycan array binding signal (z-score) [28],glycan array binding signal (z-score) [29],glycan array binding signal (z-score) [30],glycan array binding signal (z-score) [31],glycan array binding signal (z-score) [32],glycan array binding signal (z-score) [33],glycan array binding signal (z-score) [34],glycan array binding signal (z-score) [35],glycan array binding signal (z-score) [36],glycan array binding signal (z-score) [37]
MD-2 (Homo sapiens) (protein) MLPFLFFSTLFSSIFTEAQKQYWVCNSSDASISYTYCDKMQYPISINVNPCIELKGSKGLLHIFYIPRRDLKQLYFNLYITVNTMNLPKRKEVICRGSDDDYSFCRALKGETVNTTISFSFKGIKFSKGKYKCVVEAISGSPEEMLFCLEFVILHQPNSN,0.156,-0.473,-0.262,-0.242,3.89,6.6,6.38,-0.354,-0.163,-0.316,-0.326,4.23,5.59,-0.386,0.116,0.081,-0.127,-0.504,-0.331,-0.321,-0.291,,,,,,,,,,,,,,,,
"E-Selectin (Mus musculus), Q00690 (protein) MNASRFLSALVFVLLAGESTAWYYNASSELMTYDEASAYCQRDYTHLVAIQNKEEINYLNSNLKHSPSYYWIGIRKVNNVWIWVGTGKPLTEEAQNWAPGEPNNKQRNEDCVEIYIQRTKDSGMWNDERCNKKKLALCYTASCTNASCSGHGECIETINSYTCKCHPGFLGPNCEQAVTCKPQEHPDYGSLNCSHPFGPFSYNSSCSFGCKRGYLPSSMETTVRCTSSGEWSAPAPACHVVECEALTHPAHGIRKCSSNPGSYPWNTTCTFDCVEGYRRVGAQNLQCTSSGIWDNETPSCKAVTCDAIPQPQNGFVSCSHSTAGELAFKSSCNFTCEQSFTLQGPAQVECSAQGQWTPQIPVCKAVQCEALSAPQQGNMKCLPSASGPFQNGSSCEFSCEEGFELKGSRRLQCGPRGEWDSKKPTCSAVKCDDVPRPQNGVMECAHATTGEFTYKSSCAFQCNEGFSLHGSAQLECTSQGKWTQEVPSCQVVQCPSLDVPGKMNMSCSGTAVFGTVCEFTCPDDWTLNGSAVLTCGATGRWSGMPPTCEAPVSPTRPLVVALSAAGTSLLTSSSLLYLLMRYFRKKAKKFVPASSCQSLQSFENYHVPSYNV",-0.255,,,,,,,,,,,,,,,,,,,,,-0.301,0.598,5.1,2.52,-0.338,4.55,-0.279,-0.272,-0.288,-0.277,4.47,-0.333,-0.184,3.13,3.24,4.57
